Source: PubChem BioAssay (NCI)
Compounds without any hit were thinned out: in the full panel of roughly 83,000, 20% have a hit.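 Results are percent growth after 48 hours of single-concentration exposure. 100 means growth as in untreated cells, lower positive values show inhibition; negative values down to -100 show cell death.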 Unmarked numbers belong to inactive results. The source made the active and inactive calls. Rule for the calls: active = growth percent below 10; inactive = the rest.

Legend:
Test in all cases: NCI-60 one-dose screen, 48 h (100 = growth as untreated, 0 = no growth, -100 = all killed)
Details in all cases: 10 µM unless noted
NCI-H23 lung = tested on: NCI-H23 lung
NCI-H226 lung = tested on: NCI-H226 lung
NCI-H322M lung = tested on: NCI-H322M lung
HOP-62 NSCLC = tested on: HOP-62 NSCLC
NCI-H460 lung = tested on: NCI-H460 lung
HOP-92 NSCLC = tested on: HOP-92 NSCLC
NCI-H522 lung = tested on: NCI-H522 lung
A549/ATCC NSCLC = tested on: A549/ATCC NSCLC
786-0 renal = tested on: 786-0 renal
COLO 205 colon = tested on: COLO 205 colon
DU-145 prostate = tested on: DU-145 prostate
K-562 leukemia = tested on: K-562 leukemia
MALME-3M melanoma = tested on: MALME-3M melanoma
MDA-MB-231 breast = tested on: MDA-MB-231 breast
RXF 393 renal = tested on: RXF 393 renal
SF-268 CNS = tested on: SF-268 CNS
SF-295 CNS = tested on: SF-295 CNS
SF-539 CNS = tested on: SF-539 CNS
UACC-257 melanoma = tested on: UACC-257 melanoma
M14 melanoma = tested on: M14 melanoma

SMILES	growth (NCI-H23 lung)	growth (NCI-H226 lung)	growth (NCI-H322M lung)	growth (HOP-62 NSCLC)	growth (NCI-H460 lung)	growth (HOP-92 NSCLC)	growth (NCI-H522 lung)	growth (A549/ATCC NSCLC)	growth (786-0 renal)	growth (COLO 205 colon)	growth (DU-145 prostate)	growth (K-562 leukemia)	growth (MALME-3M melanoma)	growth (MDA-MB-231 breast)	growth (RXF 393 renal)	growth (SF-268 CNS)	growth (SF-295 CNS)	growth (SF-539 CNS)	growth (UACC-257 melanoma)	growth (M14 melanoma)
CO[C@H]1C[C@@H]2CC[C@@H](C)[C@@](O)(O2)C(=O)C(=O)N2CCCC[C@H]2C(=O)O[C@H]([C@H](C)C[C@@H]2CC[C@@H](OP(C)(C)=O)[C@H](OC)C2)CC(=O)[C@H](C)/C=C(\C)[C@@H](O)[C@@H](OC)C(=O)[C@H](C)C[C@H](C)\C=C/C=C/C=C/1C	57.5%	40.9%	54.5%	28.5%	40.4%	36.2%	31.8%	34.6%	53.3%	52.6%	46%	48.4%	40.4%	71.7%	18.9%	62.9%	23.5%	41.8%	30.7%	66.4%
COC(=O)CNC(=O)[C@@H](OC)[C@@H]1Cc2cc3cc(OC4CC(OC5CC(O)C(O)C(C)O5)C(O)C(C)O4)c(C)c(O)c3c(O)c2C(=O)[C@H]1OC1CC(OC2CC(OC3CC(C)(O)C(O)C(C)O3)C(O)C(C)O2)C(O)C(C)O1 (stereo not given in full)	-16.8% (active)	-10% (active)	15.7%	21.6%	9.15% (active)	9.61% (active)	-19% (active)	7.82% (active)	-2.99% (active)	-17.6% (active)	17.2%	10.2%	-35.3% (active)	21.5%	-75.4% (active)	21.1%	6.85% (active)	-28.7% (active)	6.03% (active)	-32.1% (active)
COc1ccc(S(=O)(=O)N(C(C)=O)c2ccccc2/C=C/c2cc[n+]([O-])cc2)cc1	32.7%	80.6%	39.2%	10.5%	3.49% (active)	56.6%	-26.4% (active)	17.5%	26.7%	-36.6% (active)	16%	7.61% (active)	47%	45.6%	-5.21% (active)	34.6%	13.7%	-30.4% (active)	65.5%	-14.3% (active)
CN1CCN(CC(=O)Nc2ccc(-c3nc4ccccc4s3)cc2)CC1	82.2%	96.2%	77.9%	87.3%	84.7%	35.7%	58.9%	88.6%	78.7%	39.7%	85.2%	41.8%	98.3%	59.8%	54.3%	83%	91.1%	-31.9% (active)	105%	67.6%
C[C@@H](Oc1cc(C(=O)Nc2ccc(C(=O)N3CCN(C)CC3)cc2)nnc1N)c1c(Cl)ccc(F)c1Cl	62.6%	66.9%	92.9%	64.8%	79.8%	48.3%	71.1%	55.8%	67.4%	55.1%	84.7%	28.7%	65.2%	62.2%	62.6%	70.3%	13.9%	64.9%	60.9%	76.9%
COc1cc2c(cc1O)c(=O)n(CCN(C)C)c1c3cc4c(cc3ncc21)OCO4	-19.1% (active)	-48.7% (active)	-5.9% (active)	-4.35% (active)	-14.8% (active)	-16.6% (active)	-37% (active)	-56% (active)	-54.5% (active)	45.9%	-10.9% (active)	2.47% (active)	-57.6% (active)	-5.67% (active)	-51% (active)	3.41% (active)	-5.78% (active)	-35.5% (active)	-47.6% (active)	-23.3% (active)
CCN1CCN(Cc2ccc(Cc3ncc(F)c(-c4cc(F)c5nc(C)n(C(C)C)c5c4)n3)nc2)CC1	44.3%	34.3%	29.3%	44.4%	-56.1% (active)	50%	69%	28.5%	46.4%	16%	60.4%	-29.2% (active)	65.9%	53.4%	-28.2% (active)	54.4%	64.9%	59.8%	52.8%	45.2%
Clc1ccc(C(Cn2ccnc2)OCc2ccsc2Cl)c(Cl)c1 (stereo not given)	37.9%	63%	88.2%	73.6%	57.7%	28.7%	35.1%	56.1%	55.6%	62.9%	90.3%	16%	65.8%	70.9%	27.8%	67.5%	37.6%	72.5%	59.7%	41.4%
Cc1cc(C)n(CC(=O)Nc2ccc(-c3nc4ccccc4s3)cc2)n1	93.8%	100%	99.9%	105%	102%	97.7%	103%	94.7%	106%	112%	103%	100%	108%	108%	129%	100%	103%	98.6%	107%	111%
Cc1cccc(Cl)c1NC(=O)c1cnc(Nc2cc(N3CCOCC3)cc(S(C)(=O)=O)c2)s1	81.5%	66%	-6.54% (active)	11.8%	71.4%	-55.1% (active)	7.33% (active)	-0.245% (active)	11.6%	-6.99% (active)	-41.1% (active)	6.1% (active)	42.2%	9.71% (active)	-34.8% (active)	25.4%	53.8%	2.23% (active)	43.2%	42.4%
Brc1ccc([I+]c2ccc(Br)cc2)cc1	-9.33% (active)	45.9%	48.1%	-83% (active)	18.6%	-6.41% (active)	-35.7% (active)	40.5%	27.7%	-28.7% (active)	52.6%	9.03% (active)	35.7%	15.1%	40.6%	-56.7% (active)	27.5%	27.3%	27%	10.3%
COc1cc2nccc(Oc3ccc(NC(=O)C4(C(=O)Nc5ccc(F)cc5)CC4)cc3)c2cc1OC	14.4%	11.7%	12.1%	9.04% (active)	6.12% (active)	-36.9% (active)	11.4%	2.35% (active)	13.1%	-44.7% (active)	27.3%	0.49% (active)	0.11% (active)	4.99% (active)	-25.5% (active)	34%	-8.99% (active)	-10.2% (active)	-12.6% (active)	-11.6% (active)
COc1ccc2c(OCc3nnc4ccc(-c5ccccc5)nn34)ccnc2c1	70.2% [2.5 µM]	84.7% [2.5 µM]	92% [2.5 µM]	77.5% [2.5 µM]	110% [2.5 µM]	98.7% [2.5 µM]	85.8% [2.5 µM]	94.1% [2.5 µM]	93.7% [2.5 µM]	95.3% [2.5 µM]	109% [2.5 µM]	93.1% [2.5 µM]	97.8% [2.5 µM]	106% [2.5 µM]	-13.9% [2.5 µM] (active)	109% [2.5 µM]	63.4% [2.5 µM]	95.1% [2.5 µM]	120% [2.5 µM]	104% [2.5 µM]
COc1cc(NCCCN)c2ncccc2c1	70.8%	92.7%	82.9%	79.4%	74%	50.7%	84%	95.9%	95.7%	91.8%	109%	89.9%	109%	87.5%	93.6%	90.7%	67.8%	88.4%	93.7%	75.9%
CCn1cc(-c2ccnc3[nH]c(-c4cccc(CN(C)C)c4)cc23)c(-c2ccc(NC(=O)N(C)C)cc2)n1	17.6%	32.3%	38.7%	15%	9.19% (active)	-13.3% (active)	6.18% (active)	14.9%	35.1%	-26.9% (active)	40.2%	1.59% (active)	46.9%	14%	-24.8% (active)	33.5%	16.1%	5.58% (active)	40.8%	21.4%
